How the values were obtained:
Assay in all cases: SPOT peptide array binding signal intensity (averaged, normalized) (arbitrary units (background-subtracted, floor 0; scale differs between SH3 domains)); higher = stronger binding of the SH3 domain to the peptide
CaNbp2 = target: CaNbp2
Procedure: (§1)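 GST-tagged SH3 domains from S. cerevisiae (Sc), A. gossypii (Ag), C. albicans (Ca) and S. pombe (Sp) were incubated at 10 ug/ml overnight at 4 C on cellulose SPOT membranes carrying 292 synthetic 15-mer peptides mined from the S. cerevisiae proteome (cysteines replaced by serines). Binding was detected with anti-GST antibody, HRP secondary and chemiluminescence, quantified with Genespotter, and reported as normalized spot intensities averaged over biological replicates.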

CaRvs167 = target: CaRvs167
Procedure: as §1

CaRvs167-3 = target: CaRvs167-3
Procedure: as §1

CaSho1 = target: CaSho1
Procedure: as §1

CaSla1-D1-D2 = target: CaSla1-D1-D2
Procedure: as §1

CaSla1-D3 = target: CaSla1-D3
Procedure: as §1

ScAbp1 = target: ScAbp1
Procedure: as §1

ScBbc1 = target: ScBbc1
Procedure: as §1

ScBem1-D1 = target: ScBem1-D1
Procedure: as §1

ScBzz1-D1 = target: ScBzz1-D1
Procedure: as §1

ScBzz1-D2 = target: ScBzz1-D2
Procedure: as §1

ScCyk3 = target: ScCyk3
Procedure: as §1

ScFus1 = target: ScFus1
Procedure: as §1

ScHof1 = target: ScHof1
Procedure: as §1

ScHse1 = target: ScHse1
Procedure: as §1

ScLsb1 = target: ScLsb1
Procedure: as §1

ScLsb2 = target: ScLsb2
Procedure: as §1

ScLsb3 = target: ScLsb3
Procedure: as §1

ScLsb4 = target: ScLsb4
Procedure: as §1

ScMyo3 = target: ScMyo3
Procedure: as §1

ScMyo5 = target: ScMyo5
Procedure: as §1

ScNbp2 = target: ScNbp2
Procedure: as §1

ScPex13 = target: ScPex13
Procedure: as §1

ScRvs167 = target: ScRvs167
Procedure: as §1

ScSho1 = target: ScSho1
Procedure: as §1

ScSla1-D1-D2 = target: ScSla1-D1-D2
Procedure: as §1

ScSla1-D3 = target: ScSla1-D3
Procedure: as §1

SpAbp1-D1 = target: SpAbp1-D1
Procedure: as §1

SpBbc1 = target: SpBbc1
Procedure: as §1

SpBzz1-D1 = target: SpBzz1-D1
Procedure: as §1

SpBzz1-D2 = target: SpBzz1-D2
Procedure: as §1

SpCyk3 = target: SpCyk3
Procedure: as §1

SpHof1 = target: SpHof1
Procedure: as §1

SpHof1-2 = target: SpHof1-2
Procedure: as §1

SpHof1-3 = target: SpHof1-3
Procedure: as §1

SpHse1 = target: SpHse1
Procedure: as §1

SpLsb1 = target: SpLsb1
Procedure: as §1

SpLsb4 = target: SpLsb4
Procedure: as §1

SpMyo1 = target: SpMyo1
Procedure: as §1

SpNbp2 = target: SpNbp2
Procedure: as §1

SpPex13 = target: SpPex13
Procedure: as §1

SpRvs167 = target: SpRvs167
Procedure: as §1

SpSla1-D1-D2 = target: SpSla1-D1-D2
Procedure: as §1

SpSla1-D3 = target: SpSla1-D3
Procedure: as §1

B1: unnamed (peptide)
chain: PKMLPIPSKPTLFDL
Q: Which “SPOT peptide array binding signal intensity” value (CaNbp2) does the source give for B1 here?
A: 303

Q: And the “SPOT peptide array binding signal intensity” value (CaRvs167)?
A: 47

Q: What about the “SPOT peptide array binding signal intensity” value (CaRvs167-3) of the same binder?
A: ≤ 0

Q: What about the “SPOT peptide array binding signal intensity” value (CaSho1) of the same binder?
A: 1680

Q: And the “SPOT peptide array binding signal intensity” value (CaSla1-D1-D2)?
A: 188

Q: What about the “SPOT peptide array binding signal intensity” value (CaSla1-D3) of the same binder?
A: 116

Q: And the “SPOT peptide array binding signal intensity” value (ScAbp1)?
A: 14

Q: And the “SPOT peptide array binding signal intensity” value (ScBbc1)?
A: 0.5

Q: And the “SPOT peptide array binding signal intensity” value (ScBem1-D1)?
A: ≤ 0

Q: What about the “SPOT peptide array binding signal intensity” value (ScBzz1-D1) of the same binder?
A: 9

Q: What about the “SPOT peptide array binding signal intensity” value (ScBzz1-D2) of the same binder?
A: 22

Q: And the “SPOT peptide array binding signal intensity” value (ScCyk3)?
A: 3

Q: What about the “SPOT peptide array binding signal intensity” value (ScFus1) of the same binder?
A: 405

Q: And the “SPOT peptide array binding signal intensity” value (ScHof1)?
A: ≤ 0

Q: What about the “SPOT peptide array binding signal intensity” value (ScHse1) of the same binder?
A: 73.5

Q: What about the “SPOT peptide array binding signal intensity” value (ScLsb1) of the same binder?
A: 11.5

Q: And the “SPOT peptide array binding signal intensity” value (ScLsb2)?
A: ≤ 0

Q: And the “SPOT peptide array binding signal intensity” value (ScLsb3)?
A: 172

Q: And the “SPOT peptide array binding signal intensity” value (ScLsb4)?
A: 80

Q: What about the “SPOT peptide array binding signal intensity” value (ScMyo3) of the same binder?
A: 0.5

Q: What about the “SPOT peptide array binding signal intensity” value (ScMyo5) of the same binder?
A: 2

Q: And the “SPOT peptide array binding signal intensity” value (ScNbp2)?
A: 240

Q: What about the “SPOT peptide array binding signal intensity” value (ScPex13) of the same binder?
A: 229

Q: What about the “SPOT peptide array binding signal intensity” value (ScRvs167) of the same binder?
A: 30.5

Q: What about the “SPOT peptide array binding signal intensity” value (ScSho1) of the same binder?
A: 673

Q: And the “SPOT peptide array binding signal intensity” value (ScSla1-D1-D2)?
A: 179

Q: What about the “SPOT peptide array binding signal intensity” value (ScSla1-D3) of the same binder?
A: 374

Q: And the “SPOT peptide array binding signal intensity” value (SpAbp1-D1)?
A: 286

Q: And the “SPOT peptide array binding signal intensity” value (SpBbc1)?
A: 0.5

Q: What about the “SPOT peptide array binding signal intensity” value (SpBzz1-D1) of the same binder?
A: 426

Q: What about the “SPOT peptide array binding signal intensity” value (SpBzz1-D2) of the same binder?
A: 20.5

Q: And the “SPOT peptide array binding signal intensity” value (SpCyk3)?
A: ≤ 0

Q: What about the “SPOT peptide array binding signal intensity” value (SpHof1) of the same binder?
A: 154

Q: What about the “SPOT peptide array binding signal intensity” value (SpHof1-2) of the same binder?
A: 410

Q: What about the “SPOT peptide array binding signal intensity” value (SpHof1-3) of the same binder?
A: 433

Q: And the “SPOT peptide array binding signal intensity” value (SpHse1)?
A: 136

Q: What about the “SPOT peptide array binding signal intensity” value (SpLsb1) of the same binder?
A: 15.5

Q: And the “SPOT peptide array binding signal intensity” value (SpLsb4)?
A: 402

Q: And the “SPOT peptide array binding signal intensity” value (SpMyo1)?
A: 82

Q: And the “SPOT peptide array binding signal intensity” value (SpNbp2)?
A: 55.5

Q: And the “SPOT peptide array binding signal intensity” value (SpPex13)?
A: 39.5

Q: What about the “SPOT peptide array binding signal intensity” value (SpRvs167) of the same binder?
A: 45.3

Q: What about the “SPOT peptide array binding signal intensity” value (SpSla1-D1-D2) of the same binder?
A: 12

Q: What about the “SPOT peptide array binding signal intensity” value (SpSla1-D3) of the same binder?
A: 132

Reference: the supplement of paper PMC4466140
